Out of some 31,000 sequences screened, about 1,400 (4.5%) were called active. Only a selection was taken, and actives are over-represented in it overall. Values without a mark were called inactive.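 The calls were made as follows: active = median seed-adjusted z-score above 1 or below -1; inactive = the rest.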
test: Novel Modifiers of Survival Motor Neuron (SMN) Protein: Gene Identification via Genome-wide siRNA Screen; conditions: HEK293T SMN2-luciferase reporter, siRNA knockdown, 72 h; actives lie on both sides;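 also: luminescence tracks full-length SMN protein made from the SMN2 reporter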
Summary of the method: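 siRNA screen, 10418 genes ×3 siRNAs; 1 pmol/well, lipid reverse transfection into HEK293T SMN2-luc reporter line. 72 h, 37 °C, 5% CO2; ONE-Glo readout. Data: neg-ctrl normalized, log10, MAD; hit = MAD >1.0 or < -1.0.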

Row | Sequence | median seed-adjusted z-score
1 | GCAUCUAAAGAGCUACAGATT against ZNF584 | 0.172
2 | GGCUGUGCAUAAACGAGAATT against GTF2E1 | 1.76 (active)
3 | GCUCUGAAUUCAGUGUUUATT against HTR3E | -0.717
4 | CGACAAGCCCAAUGUUUAUTT against SSU72 | -1.64 (active)
5 | CAGAGUCUUUCAUUCGAAUTT against SPATA5 | -1.04 (active)
6 | GAUUAUAUUUGUCCAGCUATT against ESR2 | -1.1 (active)
7 | GAAUCCUGAUGGGUAUGAATT against CPD | -0.198
8 | GCAUAUGAUUUUAUGGUAATT against FBXW7 | 0
9 | CGAGUAUGGUUUCCGCAAATT against UHMK1 | -0.269
10 | GAACAUCGCAUAAUCCUGATT against ORC1L | -0.536
11 | GACCUGAUGUGGACCCAGATT against MIOX | 0.14
12 | GAUCAUCCCUUGUCUCUUUTT against CHRNA6 | 0.21
13 | CCACUACGGUGUUCAUGCATT against PPARD | 0.0283
14 | CCCUGGUAGUCAAAAACGATT against PHKB | -0.142
15 | GCCCAAACUGAGUACAACUTT against PLA2G10 | 1.07 (active)
16 | GCGCAGACGUGAUUGUCAATT against DAO | -0.00887
17 | CCACAUAGGUCAGAAACGATT against CLDN17 | 0
18 | CGGUAAAUGUCACUCGUGATT against PRKG1 | 0
19 | GAGACCCUCUGGUUAUAGATT against FKBP11 | -0.085
20 | GCUUUCAGCUGAACGAACUTT against LTF | 0.236
21 | AUGCUGAUCAGGAAAAGUATT against TEX13A | -1.22 (active)
22 | GAGACAAACUAAUUGAGAATT against PPP1R8 | -0.029

Row | Sequence | median seed-adjusted z-score
23 | GAGUCAACAAUGGACAUUUTT against KLHL1 | 0.067
24 | GGAUGAUAUUAACAGGUCATT against USP8 | 0.743
25 | CCCAAUAACUCUGUCGAUATT against ATP11C | 0.102
26 | GCAUUACCGCGAUGAAUUATT against DNAI1 | -0.783
27 | GGUGGGUGGUAAGAGGGAATT against AQP2 | -0.433
28 | CAACGUAUCAGAUUGAGAATT against ZNF281 | 1.19 (active)
29 | GGUUCAUACAGACUCUUAUTT against PJA2 | 0
30 | GGACUUGGAUUAUGAACUATT against COL6A3 | 0.341
31 | GAACUUUGUUACUAUCGAATT against PCDH9 | 0.165
32 | CCGUAUAUCUGGUGGUUAUTT against PLOD2 | -0.281
33 | CAGCCCAAGUGUCGCCUUATT against PAX9 | -1.16 (active)
34 | GAUAGAUCGUUUUAAGAGATT against MST4 | 0.343
35 | CUCUAGUCGCGUCAAGUUUTT against NISCH | -0.0757
36 | UCAGUGCCCUUGUAUCAAATT against CYP4F2 | -0.387
37 | GGAGUAACCUGGAUGAGGATT against C3 | 0.0281
38 | CGGGAGAAGUCCUACCUGUTT against KIF19 | 0.342
39 | CGAGAGGUGUAUCAAUAUATT against LIN7A | -1.39 (active)
40 | CUAUCAAUCCCAGCACUAATT against CDKL3 | 0.243
41 | GGCCGGAGAUUAUCCUCAATT against MIXL1 | -0.204
42 | GGAUUUCUCAUGGAAGUUUTT against CUTC | -0.377
43 | CGGUAUCAUUACUGGAUAATT against LNPEP | -0.386
44 | GAUGCAAACUAGUCCUGAATT against MLC1 | -0.284

Row | Sequence | median seed-adjusted z-score
45 | GACCAUACCCAGUACCGAUTT against MYH15 | -0.939
46 | CAAGGUAUUAUGCAACGUATT against FLG | 0.221
47 | AGCCUAUGGUCGGAACGAATT against APOBEC3F | -0.315
48 | GGCUUUUUAGAUUUCGAAATT against TIGD7 | -0.116
49 | GCCUCCCACUACUUUGAAATT against IL2RB | 0.333
50 | GCAACAGUAUUUCGGUAUATT against CHEK1 | -5.1 (active)
51 | AUAAAUUCCUGAUUGCUAATT against CXCL6 | 0.802
52 | GGCUUAUGGAGAUAUGAAUTT against PPFIA2 | 0.176
53 | AGCUGAAAAUUGAGAACAATT against TBX4 | 0.968
54 | GCAGAGAUCUUUGUAGUCUTT against FTSJ3 | 0.437
55 | GGAAGACUCAUUGAACAUATT against CASP1 | -0.331
56 | GGCUCAACAUGGACCGGAUTT against BCAT2 | 0.0438
57 | CCACAUCAACAGUGCCUUUTT against ACOT11 | 0.636
58 | CUACUUCCUUUAUCCCGAUTT against BDH1 | -0.0253
59 | GCCGCAUCGUAGCUCGUAATT against RRAD | -0.267
60 | CGCUUCAAGAGGUUCGGAATT against MLPH | -1.2 (active)
61 | CCUUCAUUGAGGACCUGAATT against PTP4A3 | 0.354
62 | GCCUGAACCGAGUAGAAGATT against KCNQ1 | -0.0525
63 | CAGCGUGCAUUUUCACUAATT against AKAP11 | -0.0405
64 | CCGCUGUUAUCAUUACCAUTT against KIR2DL5B | 1.72 (active)
65 | GGAUCAAUACUCCAACAAATT against ZNF281 | 1.19 (active)
66 | CCAGAUAAAUCUAUAGCAATT against RCOR1 | -1.13 (active)

Row | Sequence | median seed-adjusted z-score
67 | GCGUCAUGAUGUUCACCUATT against ITGB5 | -0.00882
68 | CAGCUGUAGUUCUAACUAUTT against ZNF23 | -0.106
69 | UCCUAUCAGAAGUUGCAUATT against RKHD4 | 0.0683
70 | GGUAAAAUCAAGUACCAUATT against TIGD2 | -0.13
71 | CGAGUGUUCCCGGACAACATT against PODNL1 | -0.448
72 | CGAACGAGCUAUCACAGAATT against TFB1M | 0.172
73 | GAACUAUGAAUAAAGCUUUTT against HAGHL | -0.334
74 | GCAUUUACACUGUAUAUUATT against POU4F2 | 1.46 (active)
75 | GAUCGACUGCUAGAGAGUATT against DCLK1 | 0.193
76 | CAGUCGACCAGUACAUCAATT against PMS1 | 0.0538
77 | CUCUAUGAAUAUUGUAUUATT against BUD31 | 0.0554
78 | CUCUUUCAAGUAUGAGACATT against INHA | 0.231
79 | GAGGUUUUAUAUAACCGAUTT against SMC6 | 0.227
80 | GACGAUGAAUGAAAAGGCATT against NRBP1 | -1.13 (active)
81 | CGCGCAACAUCGUCAAGUATT against LPHN1 | -1.03 (active)
82 | CAGCUUCGAUAUAAGGAAATT against MYST2 | -1.46 (active)
83 | CAACUAGUGGAGAAGAUCATT against FAM63B | 0.111
84 | GCAUCAUCCAGAGACUGCATT against CCL19 | 0.0364
85 | UGUUGUACCUCUAAUGUCATT against GPR172B | 0.184
86 | GCCUAUAGGAUUGAACCAATT against DDHD2 | 0.447
87 | GCUUUAUGCUGCUAAGGCATT against PGD | -1.55 (active)
88 | GGCUUUUUGCUACAGAUGATT against OSGEP | 0.0178

Row | Sequence | median seed-adjusted z-score
89 | CAACAAGCGUAAGACCAAATT against SYTL5 | 0.192
90 | AGAUAAGAAUCGCAUGACATT against ARHGAP9 | 0
91 | GAUCAUGCGUAACUACAGUTT against JUP | 0.15
92 | UGCGUUUUCUGAUAACUCATT against PTP4A2 | -1.45 (active)
93 | GGGUACCGAGGAUCGCUUUTT against LAMA5 | 0.229
94 | GGAUUGCCCAGGGUUCCUATT against DGKQ | -0.0985
95 | CAUUGUGAGCUAUAACGAUTT against CDH10 | 0
96 | GGAGAACCAGUGGAAUUCATT against LIN28B | 0.407
97 | GCCUCUACCUCUUCGAAAATT against CLEC11A | -1.1 (active)
98 | CAAAGACUCUGGAAUGAAUTT against PRICKLE2 | -1.12 (active)
99 | GACGGCCUCUAUUACCUCUTT against LTB | 0.646
100 | AGACAAAGAUUGAUAAACATT against SLC24A3 | 0.0177
101 | CAAGAAAACUGCGAAUAAATT against STX2 | 0.442
102 | GCGAUGCCUAUAAAACCUATT against TRYX3 | 2.3 (active)
103 | GCUUCACUCAGAUUCCGAUTT against DYNC1I2 | -0.167
104 | GGAACCUGGAGAUAUCAUUTT against FUT8 | 0.464
105 | GGAUGAAGAACGAAUGGUATT against ENDOD1 | -0.138
106 | UCAACUGACUCAUACCUGUTT against KCNMB1 | -0.465
107 | CUAUGAUCUCAACCAAAUATT against CD248 | -0.0191
108 | GGCCCAUAUUCAUCUGCUATT against STYX | 0.694
